Here are results for 26 compounds from PubChem BioAssay (EPA / NIEHS).

Where “and” joins values, the source holds several entries; their conditions need not be identical. Equal values may be shown once. A structure can be active in one record and inactive in another. Calls of active or inactive are those of the source. The calls were made as follows: active = hit-call score of the fitted dose curve at least 0.9, where 1 is the maximum; inactive = score below 0.9.

This assay in a line: CCTE_Shafer_MEA_acute_firing_rate_mean: CCTE's Neural Acute Assay for Mean Firing Rate, Shafer Lab (AID 2284009). The method, then: CCTE_Shafer_MEA_acute assay is conducted using Axion Biosystems 48 well microelectrode array (MEA) plates and Maestro recording system. Each well of the MEA plate contains a grid of 16 microelectrodes embedded in the culture surface. Electrically active cells, such as neurons, can be cultured over the electrodes, and electrical activity in these cells can be recorded extracellularly. The spontaneous firing of neurons is captured from each electrode on a microsecond timescale providing both temporally and spatially precise data. […] The CCTE_Shafer_MEA_acute assay uses primary cultures of rat cortical neurons. As these cultures mature over time, neural networks develop functional activity and form cohesive networks in which electrical activity can be highly coordinated. Baseline 40-minute recordings are made on days post-plating 13 or 15, followed by a secondary 40-minute recording after chemical exposure.CCTE_Shafer_MEA_acute_firing_rate_mean is a component of the CCTE_Shafer_MEA_acute assay. It measures the frequency number of spikes (action potential firings) as the total number of spikes divided by the length of the recording in a microelectrode array (MEA) using Axion Biosystems Maestro 768 channel amplifier with the AxIS adaptive spike detector. The firing rate is divided by the number of electrodes to report a well-mean value. The recordings before and after chemical treatment are used to calculate a percent change in the mean firing rate in each well.Data from the assay component CCTE_Shafer_MEA_acute_firing_rate_mean was analyzed into 1 assay endpoint. This assay endpoint, CCTE_Shafer_MEA_acute_firing_rate_mean, was analyzed in the negative analysis fitting direction relative to DMSO as the negative control and baseline of activity. Using a type of functional reporter, gain or loss-of-signal activity can be used to understand electrical activity.
Spontaneous activity in the cortical cultures was recorded using an Axion Biosystems Maestro 768 channel amplifier and Axion Integrated Studios (AxIS) v1.8 (or later) software. The amplifier recorded from all channels simultaneously (gain = 1200 x; sampling rate = 12.5 kHz/channel): raw signals were filtered with a Butterworth band-pass filter (300-5000 Hz), which filters out slower local field potentials leaving only fast potentials, i.e., "spikes", arising from extracellular currents associated with action potentials (Pine 2006; Wheeler and Nam 2011). On-line spike detection of filtered signals was conducted with the AxIS adaptive spike detector, using a threshold of 8x the root mean squared (rms) noise on each channel. Any electrodes with rms noise levels greater than 5 uV were grounded (e.g., no data were recorded). Once grounded, an electrode was grounded for the duration of the experiment. All recordings were conducted at 37 C. Wells were deemed usable if on the day of the exposure >/= 10 electrodes were active (defined as >/= 5 spikes/min). On DIV 13 or 15, a minimum of three wells from one cortical culture preparation were treated with each compound (0.03-40 uM). Prior to recording baseline activity, each mwMEA plate was placed in the Maestro at 37 C and allowed to sit for 20 min while firing rates stabilized. Baseline activity (40 min) was recorded before the addition of each compound. An additional 40 min of spontaneous activity was recorded in the presence of each compound. Changes in network parameters relative to baseline were assessed following compound treatment.
As for `COc1ccc(O)c(C(C)(C)C)c1`, the half-maximal activity concentration (AC50) was 3.03 µM (active) and 679 nM (active); the call was inactive.
As for `ClC1=C(Cl)[C@]2(Cl)[C@@H]3[C@H]4C[C@H]([C@@H]5O[C@H]45)[C@@H]3[C@@]1(Cl)C2(Cl)Cl`, the concentration at half-maximal activity (AC50) is 1.4 µM (active).
In the case of `O=C(O)C(F)(F)C(F)(F)C(F)(F)C(F)(F)C(F)(F)F`, the result was inactive.
For the compound `c1ccc(-c2ccccc2)cc1`, the outcome was inactive.
For the compound `CCCCCCCCCc1ccc(O)cc1`, the half-maximal activity concentration (AC50) is 9.87 µM (active).
With `CCC(C)c1cc([N+](=O)[O-])cc([N+](=O)[O-])c1O` (configuration not stated), the call was inactive.
Still for that read-out and setting: then `CCC(C)(c1ccc(O)cc1)c1ccc(O)cc1`, with “inactive”; and `CCC(C)(CC)c1cc(NC(=O)c2c(OC)cccc2OC)on1`, with “inactive”.
On the same count and under the same terms, then `CN(C)CCO`, with “inactive”.
With `Nc1ccc(-c2ccc(N)cc2)cc1`, the compound was called inactive.
Still for that read-out and setting: then `ClC(Cl)=C(c1ccc(Cl)cc1)c1ccc(Cl)cc1`, with “inactive”; and `O=C(NC(=O)c1c(F)cccc1F)Nc1cc(Cl)c(OC(F)(F)C(F)F)c(Cl)c1`, with “inactive”.
Consider `ClC1=C(Cl)[C@]2(Cl)[C@@H]3[C@@H](Cl)[C@H]4O[C@H]4[C@@H]3C1(Cl)C2(Cl)Cl`, for which the AC50 was 0.107 µM (active).
Still for that read-out and setting: the figure for `ClC1=C(Cl)[C@]2(Cl)[C@@H]3[C@@H]4C[C@@H]([C@H]5O[C@@H]45)[C@@H]3[C@@]1(Cl)C2(Cl)Cl` is 0.489 µM (active).
Take `Clc1ccc(C(Cl)(Cl)Cl)cc1`: the call was inactive.
Regarding `C=CC(N)=O`, the result was inactive.
On to `CCCN(CCC)N=O`, for which the result was inactive.
The same measure, in the same setting: then `COS(=O)(=O)OC`, with “inactive”.
Turning to `CC#Cc1cc(C)nc(Nc2ccccc2)n1`, the AC50 was 4.06 µM (active).
As for `CO/C=C(/C(=O)OC)c1ccccc1COc1cccc(C(F)(F)F)n1`, the AC50 is 0.28 µM (active).
Regarding `CCCCCCCCCC[N+](C)(C)CCCCCCCCCC`, the AC50 is 2.88 µM (active).
Still for that read-out and setting: the figure for `CCSC(=O)N(CC)C1CCCCC1` is 20 µM (active).
Regarding `CC(C)C(=O)OCC(C)(C)C(OC(=O)C(C)C)C(C)C` (configuration not stated), the call was inactive.
As to `Oc1ccc(C(c2ccc(O)cc2)(C(F)(F)F)C(F)(F)F)cc1`, the AC50 was 3.16 µM (active).
As to `O=C(N[C@H]1CN2CCC1CC2)c1cc2ccoc2cn1`, the result was inactive.
Regarding `CC(c1ccc(O)cc1)(c1ccc(O)cc1)c1ccc(O)cc1`, the AC50 is 3.97 µM (active).

As a reminder, the AC50 is the midpoint of the concentration-response curve, whichever way the signal moves.
